According to PubChem BioAssay AID686979 (National Center for Advancing Translational Sciences (NCATS), 2013):
Hit rate of the full screen: of about 420,000 compounds, about 50,000 (12%) were called active. Inconclusive results (about 26%) are left out. Calls come from the whole dose curve; as a rule, active = well fitted inhibition curve with a large enough effect; inconclusive = small, poorly fitted or top-dose-only effect; inactive = flat fitted curve, though single readings scatter. What follows is part of a selection rich in actives, with near analogues and random picks from the rest. Entries that show only a call come without a potency.

Assay: qHTS for Inhibitors of human tyrosyl-DNA phosphodiesterase 1 (TDP1): qHTS in cells in presence of CPT; note: nearly all actives have a fitted effect of over 55% in size
Details: chicken DT40 Tdp1-/-;hTDP1 cells + 20 nM CPT, ATP luminescence, 48 h; series mostly up to 46.2 µM
In short: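 Cell growth measured by CellTiter-Glo luminescence after a minimum 48 h, 37 C compound exposure with 20 nM CPT in Tdp1-knockout DT40 cells stably expressing hTDP1, seeded 400/well; qHTS titration format.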
Potency is the fitted concentration of half-maximal effect.

Q: With `Cc1ccc(S(=O)(=O)NC(C(=O)N2CCOCCOCCOCCOCC2)c2ccccc2)cc1` (stereo unspecified) as the compound, how does the Potency read?
A: Its Potency is “inactive”.

Q: Which Potency does the source give for `O=C(c1ccc2c(c1)N(Cc1ccc(F)cc1)C(=O)c1ccccc1S2(=O)=O)N1CCN(c2ccccn2)CC1` here?
A: Its Potency is 14.6 µM (active).

Q: With `Cc1ccc(Nc2c(-c3ccc(Cl)cc3)nc3sccn23)c(C)c1` as the compound, how does the Potency read?
A: The Potency was “inactive”.

Q: Which Potency does the source give for `Cc1nc2ccccc2n1CC(=O)N/N=C/c1cccs1` here?
A: Its Potency is “inactive”.

Q: Which Potency does the source give for `CC1(C(=O)NCc2ccccc2)CSCC(=O)N1CCCN1CCOCC1` (stereo unspecified) here?
A: Its Potency is “inactive”.

Q: Which Potency does the source give for `O=C(C1CCC(Cn2c(=O)c3sccc3n(Cc3ccccc3F)c2=O)CC1)N1CCCCC1` (stereo unspecified) here?
A: The Potency was 23.1 µM (active).

Q: For `Cc1ccc(-c2nn(-c3ccccc3)cc2C(=O)NC2CCC(O)CC2)cc1` (stereo unspecified), which Potency is on record?
A: The Potency was “inactive”.

Q: For `Cc1cc2c(cc1C)N(Cc1ccccc1)C1=NCCCN12`, which Potency is on record?
A: The Potency was 13 µM (active).

Q: With `Cc1ccc(C)c(OCC(=O)N2CCN(C(=O)c3ccco3)CC2)c1` as the compound, how does the Potency read?
A: The Potency was “inactive”.

Q: With `CC(=O)Nc1ccc2c3c(ccc([N+](=O)[O-])c13)CC2` as the compound, how does the Potency read?
A: Its Potency is “inactive”.

Q: Which Potency does the source give for `CCc1cccc(C)c1NS(=O)(=O)c1cc(Br)cnc1N` here?
A: The Potency was “inactive”.

Q: For `Cc1ccc(N(C(=O)c2ccc(CN3CCOCC3)o2)C(C(=O)NCCC(C)C)c2cccs2)c(C)c1` (stereo unspecified), which Potency is on record?
A: Its Potency is “inactive”.

Q: With `CCCCNC(=O)Cn1nc(C)c(S(=O)(=O)N2CCOCC2)c1C` as the compound, how does the Potency read?
A: The Potency was “inactive”.

Q: Which Potency does the source give for `Cc1ccc2nc(NC(=O)C3CSC4(C)CCC(=O)N34)sc2c1` (stereo unspecified) here?
A: The Potency was “inactive”.

Q: With `Cn1nnnc1SCC(=O)Nc1sccc1C(N)=O` as the compound, how does the Potency read?
A: The Potency was “inactive”.

Q: Which Potency does the source give for `COC(=O)[C@@H]1CC(O)CN1C(=O)C12CC3CC(CC(C3)C1)C2` (stereo partly specified) here?
A: Its Potency is “inactive”.

Q: With `CC(C)=CCN1CCN(CCCc2ccccc2)CC1CCO` (stereo unspecified) as the compound, how does the Potency read?
A: Its Potency is “inactive”.

Q: With `O=C(CSc1nccc(=O)[nH]1)Nc1ccc(N2CCOCC2)c(Cl)c1` as the compound, how does the Potency read?
A: Its Potency is “inactive”.

Q: Which Potency does the source give for `O=C(O)c1ccc(Nc2nc(-c3ccccc3)c3cc(Br)ccc3n2)cc1` here?
A: Its Potency is “inactive”.

Q: For `C=CCN1C(=O)c2ccc(C(=O)N3CCC(C(=O)OCC)CC3)cc2C1=O`, which Potency is on record?
A: Its Potency is “inactive”.

Q: With `CC1(C)CC(=O)C(CC(=O)N2CCC(Cc3ccccc3)CC2)C(=O)C1` as the compound, how does the Potency read?
A: Its Potency is “inactive”.

Q: For `COC(=O)CSc1nnc(-c2cccnc2)o1`, which Potency is on record?
A: Its Potency is “inactive”.

Q: For `Oc1c(Cl)cc(Cl)cc1/C=N/c1ncn[nH]1`, which Potency is on record?
A: Its Potency is “inactive”.

Q: For `CCOC(CNC(=O)C(=O)NCC(c1ccco1)N1CCN(c2ccc(OC)cc2)CC1)OCC` (stereo unspecified), which Potency is on record?
A: The Potency was “inactive”.

Q: With `CC(N)(C(=O)O)c1ccc(-c2nn[nH]n2)cc1` (stereo unspecified) as the compound, how does the Potency read?
A: The Potency was “inactive”.

Q: With `CN(C)S(=O)(=O)N1CCC(Oc2cccc(C(=O)NCCCC3CCCC3)c2)CC1` as the compound, how does the Potency read?
A: Its Potency is 18.4 µM (active).

Q: For `C/C(Cn1nnc2ccccc21)=N\OC(=O)c1cc(F)c(F)cc1Cl`, which Potency is on record?
A: The Potency was “inactive”.

Q: For `CCC(=O)c1ccc(OCC(=O)OCC(=O)NC2CCCCCC2)cc1`, which Potency is on record?
A: The Potency was “inactive”.

Q: With `C=CCN(CC=C)S(=O)(=O)c1ccc(C(=O)Nc2sc3c(c2C(N)=O)CCCCC3)cc1` as the compound, how does the Potency read?
A: Its Potency is 13 µM (active).

Q: For `Cc1cc(CNC(=O)c2cccc([N+](=O)[O-])c2)c2ccccc2n1`, which Potency is on record?
A: Its Potency is “inactive”.

Q: Which Potency does the source give for `C/C(=N\NC(=O)NC1CCCCC1)c1ccc(OC(F)F)cc1OC(F)F` here?
A: The Potency was 23.1 µM (active).

Q: For `COc1ccccc1CNC(=O)C1CCN(S(=O)(=O)c2ccc3c(c2)OCCO3)CC1`, which Potency is on record?
A: The Potency was “inactive”.

Q: Which Potency does the source give for `O=C(Nc1ncccc1O)c1ccc(S(=O)(=O)N2CCCC2)cc1` here?
A: Its Potency is 14.6 µM (active).

Q: With `O=C(O)c1ccccc1C(=O)Nc1nc(-c2ccccc2)cs1` as the compound, how does the Potency read?
A: Its Potency is “inactive”.

Q: For `O=C(N[C@@H](Cc1c[nH]c2ccccc12)C(=O)O)OCC1c2ccccc2-c2ccccc21`, which Potency is on record?
A: The Potency was “inactive”.

Q: For `CCOc1ccc(C2/C(=C(/O)c3ccc4c(c3)CC(C)O4)C(=O)C(=O)N2CCCn2ccnc2)cc1` (stereo unspecified), which Potency is on record?
A: The Potency was “inactive”.

Q: Which Potency does the source give for `COc1ccc(C(=O)NCCCN2CCOCC2)cc1Br` here?
A: Its Potency is “inactive”.

Q: For `CC(C)c1cc(C(=O)N/N=C/C(Br)=C/c2ccccc2)n[nH]1`, which Potency is on record?
A: Its Potency is 2.31 µM (active).

Q: With `Cc1cc(C)c(S(=O)(=O)NN=C2c3ccccc3[C@H]3Cc4csc[n+]4[C@@H]23)c(C)c1` as the compound, how does the Potency read?
A: Its Potency is 29.1 µM (active).

Q: With `COc1cccc(COC(=O)C2CCN(S(=O)(=O)c3ccc(Cl)cc3)CC2)c1OC` as the compound, how does the Potency read?
A: Its Potency is “inactive”.

Q: With `O=C(NCCO)C(=O)NCC(c1ccc2c(c1)OCO2)N1CCN(c2ccc(F)cc2)CC1` (stereo unspecified) as the compound, how does the Potency read?
A: Its Potency is “inactive”.

Q: Which Potency does the source give for `COC(=O)[C@]12CCCCC=C1N(Cc1ccccc1)C(=O)[C@H](CC(=O)NCc1ccc(C)o1)C2` here?
A: Its Potency is “inactive”.

Q: With `Cc1ccc(NC(=S)NC2CCCC2)cc1` as the compound, how does the Potency read?
A: The Potency was “inactive”.

Q: For `O=C(Nc1cccc([N+](=O)[O-])c1)Nn1cnnc1`, which Potency is on record?
A: Its Potency is “inactive”.

Q: Which Potency does the source give for `COc1cccc(N(CC(=O)NC2CCCC2)C(=O)CCCC(=O)Nc2ccccn2)c1` here?
A: Its Potency is “inactive”.

Q: For `N#Cc1c(C(F)(F)F)cc(-c2cccs2)nc1N1CCCCC1`, which Potency is on record?
A: Its Potency is “inactive”.

Q: Which Potency does the source give for `N/C(=N\OC(=O)CC1CCCCC1)c1ccccc1` here?
A: The Potency was “inactive”.

Q: Which Potency does the source give for `COc1cc(C(=O)NCC(=O)N2CC=C(c3ccccc3)CC2)cc(OC)c1OC` here?
A: Its Potency is 16.4 µM (active).

Q: With `Cc1cc(NS(=O)(=O)c2ccc(NC(=O)c3cccc(OC(F)F)c3)cc2)nc(C)n1` as the compound, how does the Potency read?
A: Its Potency is “inactive”.

Q: Which Potency does the source give for `COc1ccccc1C1/C(=C(/O)c2ccc(C)cc2)C(=O)C(=O)N1Cc1ccco1` (stereo unspecified) here?
A: The Potency was “inactive”.

Q: With `Cc1ccc2c(C)c(C(=O)N(C)Cc3ccncn3)oc2c1C` as the compound, how does the Potency read?
A: The Potency was “inactive”.

Q: Which Potency does the source give for `O=C(Cc1nc2ccccc2[nH]c1=O)c1ccc(Cl)cc1` here?
A: The Potency was “inactive”.

Q: With `CCOC(=O)Cc1cc(=O)[nH]c(/N=C(\N)Nc2ccc(OC)cc2)n1` as the compound, how does the Potency read?
A: The Potency was “inactive”.

Q: For `CCN(CC(=O)Nc1c(F)cccc1F)C(=O)Cc1cccs1`, which Potency is on record?
A: The Potency was “inactive”.

Q: For `Cc1cccc(-n2c(=O)c3c(c4cc(C)ccc4n3C)n(CC(=O)Nc3ccccc3Cl)c2=O)c1`, which Potency is on record?
A: The Potency was “inactive”.

Q: With `ClC1(Cl)CC1CSc1ncn[nH]1` (stereo unspecified) as the compound, how does the Potency read?
A: Its Potency is “inactive”.

Q: Which Potency does the source give for `O=S(O)CNc1ccc(S(=O)(=O)c2ccc(NCS(=O)O)cc2)cc1` here?
A: Its Potency is “inactive”.

Q: Which Potency does the source give for `Cn1c(N)c(C(=O)COC(=O)c2ccc3ccccc3c2)c(=O)n(C)c1=O` here?
A: The Potency was “inactive”.

Q: For `COC(=O)c1cc(C(=O)N(Cc2ccccc2)c2ccccn2)cc([N+](=O)[O-])c1`, which Potency is on record?
A: The Potency was “inactive”.

Q: For `Cc1ccc(-c2nc(C#N)c(NCCCn3ccnc3)o2)cc1`, which Potency is on record?
A: Its Potency is “inactive”.

Q: Which Potency does the source give for `O=C(Nc1ccc(S(=O)(=O)NCC2CCCO2)cc1)c1ccc(F)cc1` (stereo unspecified) here?
A: The Potency was 14.6 µM (active).

Q: With `COCCn1cnnc1SCC(=O)Nc1cccc(S(=O)(=O)N2CCCCC2)c1` as the compound, how does the Potency read?
A: The Potency was “inactive”.

Q: With `Cc1ccc(N2CC(NC(=O)Cc3cccs3)CC2=O)cc1` (stereo unspecified) as the compound, how does the Potency read?
A: The Potency was “inactive”.

Q: With `CN(Cc1c(F)cccc1Cl)C(=O)COC(=O)Cn1cnc2ccccc2c1=O` as the compound, how does the Potency read?
A: The Potency was “inactive”.

Q: Which Potency does the source give for `FC(F)(F)c1cc(Nc2nc3ccccc3c3nncn23)ccc1Cl` here?
A: The Potency was 23.1 µM (active).

Q: Which Potency does the source give for `Cc1c(Br)cc(C(=O)N2CCCCCC2)c(C)c1C` here?
A: Its Potency is “inactive”.
